This is a sample that favours compounds with a hit; in the whole collection about 3.4% have one here.
LMP1 NFkB inh: inhibitors of Epstein-Barr LMP1-induced NF-kappaB reporter | actives 0.69% (n = 350,000) | inhibition, % at 12.5 µM | LMP1-induced NF-kappaB luciferase reporter cells, luminescence; in the data active means inhibition above about 41%; inconclusive means no clear call, values can overlap the other calls;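 further: 0% = neutral control wells and 100% = reference inhibitor control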
HIF-2a block: blocks HIF-2a reporter activity; actives 0.72% (n = 360,000); inhibition, % at 18.8 µM; 786-0 RCC cells HIF-2a reporter, luciferase luminescence, overnight;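 active means inhibition of the luminescence signal of 40% or more relative to plate controls, in a single-dose primary screen at 18.75 µM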
TWEAK Fn14 block: blocks TWEAK-Fn14 interaction in a reporter cell assay; TWEAK-stimulated Fn14 reporter cells, luciferase luminescence, 8 h; inhibition, % at 10 µM; actives 2% (n = 360,000); AID 1159606; in the data active means inhibition above about 50%
Shn3 3UTR inh: reduces Shn3 3'UTR luciferase signal in osteoblasts. Clone20 osteoblast Shn3 3'UTR firefly luciferase, 24 h. inhibition, % at 12.5 µM. actives 0.52% (n = 360,000). AID 588674;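 active means mean inhibition of at least 75% with every replicate also reaching 75%; inconclusive means mean inhibition at least 75% but some replicate below; inactive means mean inhibition below 75%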;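 further: 0% = median of neutral control wells and 100% = pilot-screen positive control compound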
MITF TRPM1 inh: inhibitors of MITF-driven TRPM1 promoter in melanoma cells | SK-MEL-5 TRPM1 promoter luciferase, 24 h | AID 488899 | actives 0.83% (n = 330,000) | inhibition, % at 12.5 µM;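 active means mean inhibition across replicates of 60% or more, whatever share of single replicates reaches that level; inconclusive means some that reach 60%, reason not given; inactive means mean inhibition across replicates below 60%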
TROY NFkB inh: TROY signaling inhibition; Q293 LMP1-TROYcd NF-kB luciferase reporter, 4 h; AID 1347056; actives 0.98% (n = 360,000); inhibition, % at 10 µM;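 active means compounds whose plate-normalised and pattern-corrected inhibition of the luciferase reporter signal at the single screening dose is 50% or more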
* = called active by the depositor; ? = inconclusive; · = no result shown.

SMILES	LMP1 NFkB inh	HIF-2a block	TWEAK Fn14 block	Shn3 3UTR inh	MITF TRPM1 inh	TROY NFkB inh
CCOC(=O)c1ccc2ncc(C(=O)OCC)c(NCCN3CCOCC3)c2c1	-7	14	-26	-2	-7	-4
O=C(C1CC(=O)N(c2ccc3c(c2)OCCO3)C1)N1CCN(S(=O)(=O)c2ccc(F)cc2)CC1 (stereo unspecified)	53*	9	3	-38	7	0
COCCNC(=O)C1(C)CCCN(C(=O)c2ccc(OC)cc2OC)C1 (stereo unspecified)	·	3	-5	17	·	-1
CCCCOc1ccc(C(=O)Nc2ccc(N3CCN(C(C)=O)CC3)cc2)cc1	21	3	40	14	3	21
Cc1nc([N+](=O)[O-])c(Sc2nc3ccccc3[nH]2)n1Cc1ccccc1	4	22	57*	25	46	7
O=c1[nH]c(=O)n(CCCc2ccccc2)cc1-c1ccccc1	3	18	6	13	-2	-8
COc1ccc(CNC(=O)COC(=O)Cc2ccc(Br)cc2)cc1	3	26	-2	-12	9	-6
COc1ccc(C(=O)Nc2ccc3ccccc3c2)cc1	-4	-55	72*	24	2	32
Cc1ccc(-c2cnc3c(Cl)c(C)nn3c2)cc1	33	-123	75*	-15	4	10
OC(COc1ccc2cc(Br)ccc2c1)CN1CCCC1 (stereo unspecified)	-13	-75	51*	-70	-61	55*
O=C(O)c1ccc(NC2=C/C(=N/S(=O)(=O)c3ccccc3)c3ccccc3C2=O)cc1	-12	44*	97*	?	63*	50*
O=C1/C(=C/c2ccncc2)SC(=S)N1C1CCS(=O)(=O)C1 (stereo unspecified)	10	41*	46	-30	9	0
Cc1ccc(NC2=C(Cl)C(=O)OC2OC(=O)c2ccco2)c(C)c1 (stereo unspecified)	-16	1	13	-10	-5	-2
OCC[C@@H]1C[C@H](O)[C@@H](O)[C@]2(OCCc3cc(Cl)ccc32)O1	·	10	5	-6	·	16
Cn1c(-c2ccccc2)cc(=O)cc1-c1ccccc1	-10	4	6	-4	·	8
O=C(N/N=C\c1ccc([N+](=O)[O-])o1)C1COc2ccccc2O1 (stereo unspecified)	2	-1	-2	1	75*	12
COc1cc(NC(=O)Cc2cccs2)ccc1-n1cnnn1	-5	11	91*	-3	-3	·
COc1ccc(CNC(=O)CN(c2ccc(C)cc2)S(=O)(=O)c2c(C)nn(C)c2C)cc1	-4	16	6	-30	-2	-9
C[C@@H]1CN([C@@H](C)CO)C(=O)CCCn2nncc2CO[C@H]1CN(C)C(=O)Nc1ccc2c(c1)OCO2	0	8	20	2	·	9
O=C(Nc1ccccc1)c1cccc(NC(=O)c2ccco2)c1	-1	-3	101*	·	2	-3
Cc1ccc(C(=O)CN2C(=O)NC3(CCCCCC3)C2=O)c(C)c1	-26	-215	-61	-62	-111	-52
CCn1c(/C=C/c2cc(Br)ccc2O)nc2ccccc2c1=O	-21	22	63*	-2	15	47
O=C(O)c1ccc(NC2=C/C(=N/S(=O)(=O)c3cccs3)c3ccccc3C2=O)cc1	-6	13	98*	18	·	60*
Nc1nc(-c2ccc(F)cc2)cc(C(F)(F)F)n1	1	7	-2	-3	15	-8
CCCCNc1c(-c2ccc(OC)c(Sc3ccc(OC)cc3)c2)nc2ccccn12	13	-226	57*	?	11	7
SMILES	LMP1 NFkB inh	HIF-2a block	TWEAK Fn14 block	Shn3 3UTR inh	MITF TRPM1 inh	TROY NFkB inh
COc1ccc2oc(C(=O)NCCc3ccccc3)c(C)c2c1	54*	8	82*	16	17	70*
CCc1ccc(/C=C2\SC(=S)N(CCCC(=O)Nc3ccccc3C(=O)O)C2=O)cc1	-4	81*	33	32	10	75*
Cc1ccc(OCc2ccc(C(=O)O)o2)cc1C	-9	-106	0	-45	-17	-72
COCc1nnc(NC(=O)c2ccc(OC)cc2OC)s1	6	-118	14	-52	-39	3
O=C(Nc1ccc(Cl)cc1)Nc1csc([N+](=O)[O-])c1	·	-261	67*	60	·	41
O=C(Nc1cc(Cl)ccc1-n1cncn1)c1ccc([N+](=O)[O-])s1	-4	25	32	60	62*	27
Cc1cc(C)c(NS(=O)(=O)c2ccc(NC(=O)c3cccs3)cc2)c(C)c1	3	24	41	3	-1	51*
Cc1cccc(OCC(=O)Nc2ccc3c(c2)OCCO3)c1	-18	-274	-4	-74	-80	-51
CCc1ccc(CNC(=O)c2cc3c(C)nc4ccccc4c3o2)cc1	21	-12	58*	84	9	45
O=C1/C(=C/c2ccccc2)SC(=S)N1CC(=O)N1CCCCC1c1cccnc1 (stereo unspecified)	14	73*	-11	16	-49	5
Cc1nc(NC(=O)CN2CCC(O)(c3ccc(F)cc3)CC2)sc1C	0	-13	-16	7	-13	-24
O=C(NC(c1ccccc1)c1ccc2ccccc2n1)C1CCN(CCOc2ccc(Cl)cc2)CC1 (stereo unspecified)	·	-19	92*	38	·	11
O=C(NC(=S)Nc1ccc(CN2CCOCC2)cc1)c1ccc(-c2cccc(Cl)c2)o1	18	-31	49	34	35	58*
Cc1cc(C)cc(COc2ccc3c(C)c(CC(=O)O)c(=O)oc3c2C)c1	-5	-27	4	-21	-14	-9
COc1cccc(-c2c(C(=O)N/N=C/c3ccc(C)o3)nnn2-c2nonc2N)c1	-2	-17	-11	3	-5	-8
COc1cc2c3nnc(-c4ccc(F)cc4)c-3cn(Cc3ccccc3F)c2cc1OC	-10	26	-28	24	92*	-46
Cc1csc(N2CCN(c3cc4c(cc3Cl)nc(-c3ccncc3)n4CCCN3CCCC3)CC2)n1	6	18	0	5	90*	6
CC1CCN(C(=O)COC(=O)c2cccs2)CC1	-12	-148	58*	-47	-40	3
O=C(Nc1cccc2ncccc12)c1ccc2c(c1)OCCO2	9	-49	83*	-8	-5	·
C=CCn1c(SCC(=O)c2ccc(CNC(C)=O)o2)nc2ccccc2c1=O	82*	18	9	-19	7	1
CCCn1c(SCC(=O)Nc2ccc(Cl)cc2F)nc(O)cc1=O	0	14	-8	16	·	7
O=C(O)c1cccc2cccc(-c3c4ccc(=O)c(O)c-4oc4c(O)c(O)ccc34)c12	-2	34	82*	-1	28	-3
COc1ccc2c(c1)c(CC(=O)Nc1nnc(C3CC3)s1)c(C)n2C(=O)c1ccc(Cl)cc1	48*	-27	58*	33	38	53*
CCCC(=O)N1CCC1(C)C(=O)Nc1cc(OC)c(OC)c(OC)c1 (stereo unspecified)	·	12	-8	-3	·	-10
C#CCN(C[C@@H]1[C@@H](OC(=O)NCc2ccccc2F)[C@@H](OC(=O)NCc2ccccc2F)CN(C(=O)OC(C)C)N1C(=O)OC(C)C)S(=O)(=O)c1ccc(C)cc1	-27	-7	6	22	·	5

Screens from PubChem BioAssay.
